{"source": "PubChem BioAssay AID624116", "about": "(National Center for Advancing Translational Sciences (NCATS), 2012)", "note": "Results filed as inconclusive are left out. Active and inactive are the calls of the source. The call rests on the fitted dose curve; in most records, active means well fitted activation curve with a large enough effect; inconclusive means small, poorly fitted or top-dose-only effect; inactive means no such curve, though single readings can be large or run the other way.", "data": [{"test": "qHTS Assay for Rab9 Promoter Activators: Hit Validation Using Renilla Luciferase Read-Out for Rab9", "conditions": "Huh7 Rab9 promoter Renilla luciferase reporter, 24 h; series mostly up to 76.9 µM", "text": "Niemann Pick Type C (NPC) is a rare neurodegenerative lipidosis that is characterized by lipid storage in the endosomal/lysosomal system. Treatment modalities for this devastating disease are currently non-existent due to the severe obstacles associated with accessing the central nervous system with proteins or genes. The majority of mutations causing NPC disease are missense mutations that are distributed throughout the length of the NPC1 protein, with the most prevalent being the I1061T allele. Although NPC1 mutant proteins may be functional, they are typically trapped in the ER due to misfolding. […] We have developed and optimized a cell based renilla luciferase reporter assay in 1536 well format for the identification of up-regulators of the mutant Rab9 promoter. This assay presents data on the validation of hits from the primary screen, which used a firefly luciferase read-out. NIH Chemical Genomics Center [NCGC] NIH Molecular Libraries Probe Production centers Network [MLPCN] MLPCN Grant: MH089375 Assay Submitter (PI): Yiannis A. Ioannou\nHuh7 cells stably expressing NPC promoter-luciferase will be seeded at 1,500 cells/well in 5 uL in 1,536-well white opaque plates with 23 nL/well of compound in DMSO solution. The assay plates will be incubated at 37 deg C for 24 hours, after which 3 uL/well BriteLite plus luciferase detection reagent mixture (Perkin Elmer) will be added. Luminescence signal will be measured in a ViewLux plate reader (Perkin Elmer) after a 10 minute incubation at the room temperature.", "values": [{"compound": "COc1cccc(CCNCc2ccc(SC)cc2)c1", "outcome": "inactive"}, {"compound": "COc1ccc(C(CC(=O)N2CCC3(CC2)OCCO3)NS(=O)(=O)c2ccc(F)cc2)cc1", "note": "(stereo unspecified)", "outcome": "inactive"}, {"compound": "Cc1cccn2c(NCC3CCCO3)c(C(C)C)nc12", "note": "(stereo unspecified)", "outcome": "inactive"}, {"compound": "CN1CCc2cc3c(c4c2C1Cc1ccccc1-4)OCO3", "note": "(stereo unspecified)", "outcome": "inactive"}, {"compound": "O=C1c2ccccc2C(=O)N1Cc1nc2ccccc2c(=O)n1-c1cccnc1", "outcome": "inactive"}, {"compound": "CCC(=NCc1cccnc1)c1c(O)n(-c2ccccc2)c(=O)[nH]c1=O", "outcome": "inactive"}]}]}
